Screening results from PubChem.
Most compounds without a hit are left out; they make up all but 4.1% or so of the library.
DAX1 inh-1: NR0B1 (DAX1) inhibition. hit rate 0.99% among 340,000. AID 504766. HEK293 Gal4-DAX1 luciferase reporter, luminescence. inhibition, % at 6.75 µM. P51843;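 active = inhibition above the mean over all tested compounds plus 3 SD, cut at about 4.2% in these data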;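 also: 0% = DAX1-transfected cells with DMSO and 100% = empty-vector control cells with DMSO; inhibition shows as a rise in luminescence from relieved DAX1 repression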
Target sequence (P51843 207-470 limits assumed): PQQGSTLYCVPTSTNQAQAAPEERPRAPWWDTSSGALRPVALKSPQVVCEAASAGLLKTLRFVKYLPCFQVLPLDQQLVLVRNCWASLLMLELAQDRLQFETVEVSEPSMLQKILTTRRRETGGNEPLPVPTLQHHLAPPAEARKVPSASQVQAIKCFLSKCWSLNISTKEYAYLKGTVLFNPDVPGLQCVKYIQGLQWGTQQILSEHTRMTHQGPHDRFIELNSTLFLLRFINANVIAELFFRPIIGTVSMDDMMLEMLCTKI
hcDAF12 agonist: activators of H. contortus DAF-12 nuclear receptor; HEK293 hcDAF-12 lit1-tk-luc reporter, luminescence; 0% DMSO, 100% Δ7-dafachronic acid; activation, % at 6.8 µM; hit rate 1.4% among 370,000;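 active = activation above the mean of all tested compounds plus 3 SD, cut at about 5.5% in these data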;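 also: 100% = response to 3 µM Δ7-dafachronic acid high control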
hgDAF-12 ag: activates the H. glycines DAF-12 receptor ligand-binding domain | HEK293 GAL4-hgDAF12 UAS-luciferase reporter, agonist luminescence; normalized to butyrate control | activation, % at 6.8 µM | AID 687014 | hit rate 1.8% among 370,000;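 active = activation above a cutoff set at the mean of all screened compounds plus 3 SD, cut at about 10% in these data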;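 also: 0% = DMSO wells and 100% = sodium butyrate wells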
ssDAF12 agonist: activators of S. stercoralis DAF-12 nuclear receptor | HEK293 ssDAF-12/GRIP1 lit1-tk-luc reporter, luminescence; % of 3 µM dafachronic acid response | activation, % at 6.8 µM | hit rate 1% among 370,000;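 active = activation above the mean over all tested compounds plus 3 SD, cut at about 0.9% in these data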;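 also: 0% = DMSO-only wells and 100% = 3 µM delta7-dafachronic acid wells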
DAX1 inh-2: inhibitors of DAX1 repression of SF-1 activated StAR promoter. HEK293T StAR-luciferase reporter, SF-1/DAX-1 repression relief. inhibition, % at 6.8 µM. hit rate 1.1% among 370,000;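 active = inhibition above the mean over all tested compounds plus 3 SD, cut at about 3.6% in these data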;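 also: 0% = DAX-1 cells with DMSO and 100% = cells lacking DAX-1 with DMSO; higher inhibition means more luminescence from relief of DAX-1 repression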
* = called active by the depositor.

Screening O=C(NS(=O)(=O)Nc1ccccn1)c1c[nH]c2ccccc12 returned DAX1 inh-1 1, hcDAF12 agonist 6, hgDAF-12 ag 3, ssDAF12 agonist 1.0* and DAX1 inh-2 0.
CCOC(=O)[C@@]12CCCC3=C1N(CCC3)C(=O)[C@H]2CC(=O)N1CCOCC1 was read as hcDAF12 agonist 1, hgDAF-12 ag -3, ssDAF12 agonist -1 and DAX1 inh-2 0.
For CN(C(=O)CSc1nc2ccccc2c(=O)n1-c1ccccc1F)C1CCS(=O)(=O)C1 (configuration not stated) the results were DAX1 inh-1 -1, hcDAF12 agonist 1, hgDAF-12 ag -3, ssDAF12 agonist 0.9* and DAX1 inh-2 -1.
`CC(=O)c1cc(-c2cc3ccccc3o2)c(=O)n2c1CCC2` gave hcDAF12 agonist 2, hgDAF-12 ag -1, ssDAF12 agonist -2 and DAX1 inh-2 0.
For CN1C(=O)C(O)(c2nnc(-c3ccccc3)o2)c2ccccc21 (configuration not stated) the results were DAX1 inh-1 3, hcDAF12 agonist -1, hgDAF-12 ag 8, ssDAF12 agonist 1.1* and DAX1 inh-2 1.
CCCC1NC(=O)c2cc3ccccc3cc2-n2c1nc1ccc(C)cc1c2=O (configuration not stated) was read as DAX1 inh-1 2, hcDAF12 agonist 1, hgDAF-12 ag 0, ssDAF12 agonist 0 and DAX1 inh-2 2.
COc1ccc(C(=O)N/C(=C\c2ccco2)C(=O)OCc2ccco2)cc1 was read as DAX1 inh-1 5.5*, hcDAF12 agonist -1, hgDAF-12 ag 1, ssDAF12 agonist 0 and DAX1 inh-2 0.
O=C(Nc1nc2c(s1)CCCC2)Oc1ccccc1 was read as DAX1 inh-1 1, hcDAF12 agonist 0, hgDAF-12 ag 1, ssDAF12 agonist -1 and DAX1 inh-2 0.
Cc1nnc(N2CCOCC2)c2nn(-c3ccccc3)c(C)c12 was read as DAX1 inh-1 1, hcDAF12 agonist -1, hgDAF-12 ag -1, ssDAF12 agonist -2 and DAX1 inh-2 -1.
Screening CCOC(=O)c1ccc2[nH]c3ccccc3c2c1 returned DAX1 inh-1 8.0*, hcDAF12 agonist 3, hgDAF-12 ag 11*, ssDAF12 agonist 0 and DAX1 inh-2 1.
For O=C(CSc1nnnn1C1CCCC1)NCCc1ccccc1 the results were DAX1 inh-1 5.3*, hcDAF12 agonist 0, hgDAF-12 ag 5, ssDAF12 agonist -1 and DAX1 inh-2 1.
For O=C(Cn1cc2c(n1)CCCC2)N1CCc2ccccc21 the results were DAX1 inh-1 4.5*, hcDAF12 agonist 1, hgDAF-12 ag -4, ssDAF12 agonist 1 and DAX1 inh-2 0.
`Cc1ccc(Cl)cc1NC(=S)NN` gave hcDAF12 agonist 2, hgDAF-12 ag 2, ssDAF12 agonist 0.9* and DAX1 inh-2 0.
O=C(c1cccc(I)c1)N1CCC(Oc2cccnc2)CC1 was read as hcDAF12 agonist -1, hgDAF-12 ag -2, ssDAF12 agonist -2 and DAX1 inh-2 1.
Screening CCC(CO)Nc1cccc2c1S(=O)(=O)N(Cc1cn(Cc3cccc(C(F)(F)F)c3)nn1)Cc1ccccc1O2 (configuration not stated) returned hcDAF12 agonist -1, hgDAF-12 ag -1, ssDAF12 agonist -1 and DAX1 inh-2 -1.
Screening COc1ccccc1N(CC(N)=O)S(=O)(=O)c1ccc(C)cc1 returned DAX1 inh-1 0, hcDAF12 agonist 0, hgDAF-12 ag 3, ssDAF12 agonist 1.1* and DAX1 inh-2 0.
Screening COC(=O)C1CN(Cc2cn(Cc3ccc(F)cc3)nn2)CCS(=O)(=O)N1Cc1ccc(OC)cc1 (configuration not stated) returned hcDAF12 agonist -4, hgDAF-12 ag 2, ssDAF12 agonist -2 and DAX1 inh-2 0.
CCn1c(=O)n(CC(=O)N2CCCC2)c(=O)c2ccccc21 was read as hcDAF12 agonist 1, hgDAF-12 ag 4, ssDAF12 agonist -1 and DAX1 inh-2 -1.
O=S1(=O)c2ccc(N3CCN(Cc4ccccc4F)CC3)cc2Oc2ccccc2CN1Cc1cn(Cc2ccc(C(F)(F)F)cc2)nn1 was read as hcDAF12 agonist 0, hgDAF-12 ag 1, ssDAF12 agonist -1 and DAX1 inh-2 0.
Screening Cc1cc(OCc2cc(C(=O)N(C)CCc3cnn(C)c3)no2)cc(C)c1Cl returned DAX1 inh-1 1, hcDAF12 agonist 1, hgDAF-12 ag 7, ssDAF12 agonist -1 and DAX1 inh-2 4.2*.
